This note sets out measurements from ChEMBL document CHEMBL1961873, “Compounds: GSK PKIS; Assays: Nanosyn kinase panel” (2012).

Test [1] has as its target High affinity nerve growth factor receptor (Homo sapiens) (UniProt P04629). The note with it: at 1 µM.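 Also: each value is the mean percent inhibition of TRKA.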
Test [2] deals with BDNF/NT-3 growth factors receptor (Homo sapiens) (UniProt Q16620). The conditions noted are these: at 0.1 µM.
Test [3] shares this target. The note with it: at 1 µM.
Test [4] addresses NT-3 growth factor receptor (Homo sapiens) (UniProt Q16288). The note with it: at 0.1 µM.
Test [5] shares this target. The note with it: at 1 µM.
Test [6] has as its target T1, Tyrosine-protein kinase TXK (Homo sapiens) (UniProt P42681).
T1 sequence (whole entry): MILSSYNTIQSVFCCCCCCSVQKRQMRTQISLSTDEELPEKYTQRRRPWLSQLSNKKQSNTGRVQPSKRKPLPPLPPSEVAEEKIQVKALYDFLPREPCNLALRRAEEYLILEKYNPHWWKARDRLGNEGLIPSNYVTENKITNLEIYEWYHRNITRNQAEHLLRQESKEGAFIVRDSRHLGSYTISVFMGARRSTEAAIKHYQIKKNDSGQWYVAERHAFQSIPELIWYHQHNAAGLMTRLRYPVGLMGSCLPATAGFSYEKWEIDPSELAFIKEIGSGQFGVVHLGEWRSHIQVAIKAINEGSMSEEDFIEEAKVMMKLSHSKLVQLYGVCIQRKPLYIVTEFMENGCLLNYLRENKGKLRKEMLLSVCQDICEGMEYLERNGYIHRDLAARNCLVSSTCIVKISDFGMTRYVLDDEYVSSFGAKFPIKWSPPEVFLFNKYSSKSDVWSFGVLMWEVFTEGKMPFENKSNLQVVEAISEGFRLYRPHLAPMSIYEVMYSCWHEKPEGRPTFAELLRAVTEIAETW
The conditions noted are these: at 0.1 µM.

Test [7] deals with T1, Tyrosine-protein kinase TXK (Homo sapiens). The note with it: at 1 µM.
The target in test [8] is Non-receptor tyrosine-protein kinase TYK2 (Homo sapiens) (UniProt P29597). The note with it: at 0.1 µM.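 Also: each value is a mean of the inhibition readings.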
The target in test [9] is T2, Dual specificity protein kinase TTK (Homo sapiens) (UniProt P33981).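 Also: reported figures are mean TTK inhibition at 1 µM.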
T2 sequence (whole entry): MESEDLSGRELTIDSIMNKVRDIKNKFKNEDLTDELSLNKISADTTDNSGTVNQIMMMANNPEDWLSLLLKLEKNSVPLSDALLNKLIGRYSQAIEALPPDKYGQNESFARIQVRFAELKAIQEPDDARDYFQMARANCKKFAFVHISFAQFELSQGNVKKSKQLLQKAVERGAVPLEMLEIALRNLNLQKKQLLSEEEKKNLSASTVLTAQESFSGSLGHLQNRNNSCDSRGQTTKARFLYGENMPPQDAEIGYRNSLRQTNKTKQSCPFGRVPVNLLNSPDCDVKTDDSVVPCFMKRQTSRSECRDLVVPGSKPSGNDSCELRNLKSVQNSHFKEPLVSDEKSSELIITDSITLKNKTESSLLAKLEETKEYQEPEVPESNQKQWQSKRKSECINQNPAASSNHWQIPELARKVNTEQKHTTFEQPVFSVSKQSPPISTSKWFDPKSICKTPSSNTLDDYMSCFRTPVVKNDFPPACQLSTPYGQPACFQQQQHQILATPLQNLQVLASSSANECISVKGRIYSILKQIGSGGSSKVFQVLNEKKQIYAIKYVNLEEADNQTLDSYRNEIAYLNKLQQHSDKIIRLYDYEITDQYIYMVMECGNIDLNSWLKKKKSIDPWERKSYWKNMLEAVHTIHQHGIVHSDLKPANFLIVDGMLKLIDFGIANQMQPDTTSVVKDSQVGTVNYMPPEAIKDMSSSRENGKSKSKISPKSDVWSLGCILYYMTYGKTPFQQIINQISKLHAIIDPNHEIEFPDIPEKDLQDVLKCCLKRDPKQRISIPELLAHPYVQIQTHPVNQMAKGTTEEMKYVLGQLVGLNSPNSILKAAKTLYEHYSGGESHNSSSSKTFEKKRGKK
The note with it: at 1 µM.

For test [10], the target named is T3, Aurora kinase A (Homo sapiens) (UniProt O14965).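 Also: each reported value is a mean percent inhibition of Aurora-A.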
T3 sequence (whole entry): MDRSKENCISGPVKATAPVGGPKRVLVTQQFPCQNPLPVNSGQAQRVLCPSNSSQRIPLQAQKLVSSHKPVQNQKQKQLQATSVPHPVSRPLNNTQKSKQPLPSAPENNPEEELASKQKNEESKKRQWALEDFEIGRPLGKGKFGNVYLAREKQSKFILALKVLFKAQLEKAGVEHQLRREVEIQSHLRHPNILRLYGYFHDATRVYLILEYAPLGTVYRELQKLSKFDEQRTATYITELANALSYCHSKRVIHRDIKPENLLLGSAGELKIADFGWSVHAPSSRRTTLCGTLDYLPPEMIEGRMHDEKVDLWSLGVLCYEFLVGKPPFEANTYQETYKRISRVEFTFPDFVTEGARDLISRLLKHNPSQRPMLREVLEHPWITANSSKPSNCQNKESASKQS
The conditions noted are these: at 0.1 µM.

Sequence of BDNF/NT-3 growth factors receptor (Homo sapiens) (Q16620 32-822 limits assumed): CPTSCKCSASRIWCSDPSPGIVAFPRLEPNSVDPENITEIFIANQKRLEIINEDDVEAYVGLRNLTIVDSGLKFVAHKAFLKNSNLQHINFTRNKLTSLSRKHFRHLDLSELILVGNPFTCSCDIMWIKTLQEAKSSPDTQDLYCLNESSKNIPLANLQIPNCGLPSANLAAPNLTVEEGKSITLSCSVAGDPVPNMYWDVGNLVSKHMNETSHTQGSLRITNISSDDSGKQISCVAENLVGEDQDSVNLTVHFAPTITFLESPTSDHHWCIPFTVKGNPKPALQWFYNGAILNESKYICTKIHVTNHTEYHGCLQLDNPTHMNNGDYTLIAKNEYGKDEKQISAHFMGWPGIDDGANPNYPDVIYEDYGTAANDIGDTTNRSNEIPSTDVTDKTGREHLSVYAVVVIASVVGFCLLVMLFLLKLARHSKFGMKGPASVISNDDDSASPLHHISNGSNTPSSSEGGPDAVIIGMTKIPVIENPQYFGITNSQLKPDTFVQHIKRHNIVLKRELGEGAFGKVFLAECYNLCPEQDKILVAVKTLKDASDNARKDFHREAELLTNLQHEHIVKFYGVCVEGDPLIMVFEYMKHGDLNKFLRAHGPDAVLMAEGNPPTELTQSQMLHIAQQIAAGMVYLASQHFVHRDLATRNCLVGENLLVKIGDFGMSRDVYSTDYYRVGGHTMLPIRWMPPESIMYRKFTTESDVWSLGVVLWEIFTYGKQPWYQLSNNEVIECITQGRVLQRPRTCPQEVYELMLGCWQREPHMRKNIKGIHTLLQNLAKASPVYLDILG
Sequence of NT-3 growth factor receptor (Homo sapiens) (Q16288 32-839 limits assumed): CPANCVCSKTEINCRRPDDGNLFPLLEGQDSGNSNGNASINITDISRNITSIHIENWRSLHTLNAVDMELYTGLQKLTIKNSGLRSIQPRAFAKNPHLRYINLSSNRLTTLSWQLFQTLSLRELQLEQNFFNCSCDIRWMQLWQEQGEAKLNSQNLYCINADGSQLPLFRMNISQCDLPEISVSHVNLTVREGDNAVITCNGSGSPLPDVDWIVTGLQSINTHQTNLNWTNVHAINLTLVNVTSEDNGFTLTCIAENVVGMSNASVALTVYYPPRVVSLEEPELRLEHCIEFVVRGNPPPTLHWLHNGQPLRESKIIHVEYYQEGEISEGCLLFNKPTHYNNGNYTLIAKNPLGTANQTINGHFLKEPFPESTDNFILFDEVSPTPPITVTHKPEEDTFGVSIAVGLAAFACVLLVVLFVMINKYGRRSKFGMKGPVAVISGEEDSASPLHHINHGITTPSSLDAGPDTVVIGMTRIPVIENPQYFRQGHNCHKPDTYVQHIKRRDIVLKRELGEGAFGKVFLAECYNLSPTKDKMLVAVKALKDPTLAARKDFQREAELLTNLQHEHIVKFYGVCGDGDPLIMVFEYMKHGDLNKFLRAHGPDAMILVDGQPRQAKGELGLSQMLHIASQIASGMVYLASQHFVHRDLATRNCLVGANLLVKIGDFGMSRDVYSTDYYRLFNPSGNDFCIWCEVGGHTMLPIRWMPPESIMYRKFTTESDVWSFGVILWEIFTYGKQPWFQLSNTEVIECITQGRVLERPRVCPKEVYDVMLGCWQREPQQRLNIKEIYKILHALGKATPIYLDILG
Sequence of Non-receptor tyrosine-protein kinase TYK2 (Homo sapiens) (P29597 whole entry): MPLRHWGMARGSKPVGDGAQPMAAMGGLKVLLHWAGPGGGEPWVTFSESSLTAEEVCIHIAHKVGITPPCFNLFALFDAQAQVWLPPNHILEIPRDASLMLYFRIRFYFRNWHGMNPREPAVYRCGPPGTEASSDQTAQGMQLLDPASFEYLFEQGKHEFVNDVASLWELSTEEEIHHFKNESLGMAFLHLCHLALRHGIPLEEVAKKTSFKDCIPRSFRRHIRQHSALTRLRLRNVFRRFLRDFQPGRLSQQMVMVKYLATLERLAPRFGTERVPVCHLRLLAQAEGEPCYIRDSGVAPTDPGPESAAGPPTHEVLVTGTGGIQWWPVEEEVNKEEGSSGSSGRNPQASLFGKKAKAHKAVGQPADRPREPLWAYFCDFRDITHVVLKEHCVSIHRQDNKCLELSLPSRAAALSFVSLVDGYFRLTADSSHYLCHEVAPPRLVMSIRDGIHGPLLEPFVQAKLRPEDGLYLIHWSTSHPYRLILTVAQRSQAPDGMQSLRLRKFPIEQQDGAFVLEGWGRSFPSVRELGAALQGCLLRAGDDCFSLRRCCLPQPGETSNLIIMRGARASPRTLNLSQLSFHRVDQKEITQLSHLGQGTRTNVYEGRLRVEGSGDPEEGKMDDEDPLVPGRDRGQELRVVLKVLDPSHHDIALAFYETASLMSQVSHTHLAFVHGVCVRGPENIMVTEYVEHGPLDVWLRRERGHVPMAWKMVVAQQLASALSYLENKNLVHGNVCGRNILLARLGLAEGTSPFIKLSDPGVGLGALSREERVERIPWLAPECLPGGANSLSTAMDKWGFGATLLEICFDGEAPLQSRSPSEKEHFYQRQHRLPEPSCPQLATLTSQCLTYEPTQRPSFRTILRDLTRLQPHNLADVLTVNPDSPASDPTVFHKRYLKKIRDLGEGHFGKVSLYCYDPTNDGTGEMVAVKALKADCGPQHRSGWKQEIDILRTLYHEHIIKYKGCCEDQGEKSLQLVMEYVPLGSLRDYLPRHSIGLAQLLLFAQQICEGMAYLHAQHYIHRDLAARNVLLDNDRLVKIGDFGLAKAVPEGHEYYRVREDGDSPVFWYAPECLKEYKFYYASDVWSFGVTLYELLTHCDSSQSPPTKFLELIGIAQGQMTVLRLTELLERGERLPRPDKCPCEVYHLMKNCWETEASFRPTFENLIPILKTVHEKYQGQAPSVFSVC
Sequence of High affinity nerve growth factor receptor (Homo sapiens) (P04629 33-796 limits assumed): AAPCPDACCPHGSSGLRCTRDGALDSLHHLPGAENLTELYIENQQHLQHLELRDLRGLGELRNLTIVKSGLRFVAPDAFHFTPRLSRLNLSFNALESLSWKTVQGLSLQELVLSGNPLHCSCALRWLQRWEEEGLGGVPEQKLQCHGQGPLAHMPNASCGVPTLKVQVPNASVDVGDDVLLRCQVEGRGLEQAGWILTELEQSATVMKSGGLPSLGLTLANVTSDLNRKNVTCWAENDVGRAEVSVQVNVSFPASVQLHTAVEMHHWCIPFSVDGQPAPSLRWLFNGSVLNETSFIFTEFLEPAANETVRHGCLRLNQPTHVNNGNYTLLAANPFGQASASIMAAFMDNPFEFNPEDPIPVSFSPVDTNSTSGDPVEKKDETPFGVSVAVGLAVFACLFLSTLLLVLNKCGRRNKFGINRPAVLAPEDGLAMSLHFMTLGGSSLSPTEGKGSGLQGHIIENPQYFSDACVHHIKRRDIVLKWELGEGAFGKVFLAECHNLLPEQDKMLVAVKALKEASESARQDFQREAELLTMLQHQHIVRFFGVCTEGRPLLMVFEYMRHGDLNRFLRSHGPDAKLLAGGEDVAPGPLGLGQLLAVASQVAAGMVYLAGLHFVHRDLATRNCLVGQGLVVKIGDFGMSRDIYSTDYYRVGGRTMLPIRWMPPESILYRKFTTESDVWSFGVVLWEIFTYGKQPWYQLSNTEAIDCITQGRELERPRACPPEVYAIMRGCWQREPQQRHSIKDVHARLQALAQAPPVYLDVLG

For `O=C(Nc1ccc(Oc2ccc3[nH]c(NC(=O)c4ccco4)nc3c2)cc1)Nc1cc(C(F)(F)F)ccc1F`, the inhibition (commonly the drop in the measured response relative to a control, in per cent) in test [1] was 85.5%; in test [2], 27.8%; in test [3] it was 73.9%; in test [4], 30.8%; in test [5], 89.6%; in test [6], -1.98%. Besides, the inhibition in [7] is -1.15%; in test [8], 1.41%; in test [9] it was 13.6%; in test [10], -1.76%.
Turning to `CN1CCN(C(=O)c2ccc(NC(=O)Nc3ccc(N(C)c4ccnc(Nc5ccc(CS(C)(=O)=O)cc5)n4)cc3)cc2)CC1`, the inhibition in test [1] was 51%; in [2], 5.61%; in test [3] it was 31.5%; in test [4], 9.24%; in test [5] it was 36.9%; in test [6] it was 33.8%. The inhibition was 70.1% in test [7], -4.74% in [8], 8.24% in test [9] and 84.3% in test [10].
On to `CCS(=O)(=O)c1ccc(OC)c(Nc2nccc(N(C)c3ccc4c(C)n[nH]c4c3)n2)c1`, for which the inhibition in [1] is 11.7%; in [2] it was 5.19%; in [3], 14.1%; in [4], 4.34%; in [5] it was 17.5%; in [6], 1.6%. Further, the inhibition in test [7] is 26.2%; in test [8], -6.13%; in test [9], 11.9%; in [10], 4.98%.
For the molecule `COc1cc2ncn(-c3cc(OCc4ccccc4S(C)(=O)=O)c(C#N)s3)c2cc1OC`, the inhibition in test [1] was 18.8%; in test [2], 15%; in test [3] it was 57.2%; in [4], 12.9%; in test [5] it was 56.1%; in test [6], 10.8%. Further, the inhibition in test [7] was 42.5%; in test [8], -7.35%; in test [9], 11.1%; in [10] it was 12.4%.
For the molecule `NS(=O)(=O)c1ccc(NC=C2C(=O)Nc3ccc4ncsc4c32)cc1`, the inhibition in test [1] is 68.8%; in [2], 31.8%; in test [3] it was 80.2%; in test [4], 35.6%; in test [5] it was 84.6%; in [6], 4.55%. The inhibition was found to be 17.2% in test [7], 11% in test [8], 75.5% in [9] and 34.6% in test [10].
As for `Cc1ccc(O)cc1Nc1ccnc2ccc(S(C)(=O)=O)cc12`, the inhibition was 2.38% in test [1]; 3.22% in test [2]; 5.52% in test [3]; 6.41% in test [4]; 7.31% in test [5]; 81% in test [6]. The inhibition in test [7] is 83.8%; in [8], -1.89%; in test [9], 10%; in [10] it was 1.96%.
For the molecule `COc1cc2ncnc(Nc3ccc4c(cnn4Cc4ccccc4)c3)c2cc1OC`, the inhibition came out at 2.18% in test [1]; 2.13% in test [2]; 3.38% in test [3]; 1.5% in test [4]; 2.59% in test [5]; 0.73% in [6]. For the same molecule, the inhibition in test [7] was 4.56%; in [8], -1.09%; in test [9] it was 13.2%; in [10] it was 1.22%.
Regarding `Cc1ccc(C(=O)NC2CC2)cc1-c1ccc2[nH]ncc2c1`, the inhibition in [1] was -1.16%; in test [2], -1.91%; in test [3], -0.53%; in test [4], -1.71%; in [5] it was 0.33%; in test [6], -2.22%. Also, the inhibition was 0.71% in test [7], 0.52% in [8], -6.13% in test [9] and -3.2% in test [10].
On to `Nc1nccc(C#Cc2cncnc2Nc2ccc(OCc3cccc(F)c3)c(Cl)c2)n1`, for which the inhibition in test [1] was 9.29%; in test [2], 3.48%; in test [3] it was 11.3%; in test [4], 2.67%; in [5], 9.94%; in [6], 3.85%. The inhibition in test [7] is 8.58%; in [8] it was -3.29%; in test [9], 14.2%; in test [10] it was 1.06%.
Consider `Nc1nccc(-c2c(-c3ccc(F)cc3)ncn2CCCN2CCOCC2)n1`, for which the inhibition in [1] amounted to 2.15%; in [2], 1.18%; in test [3], 6.6%; in [4] it was 0.23%; in test [5], 4.59%; in test [6], 3%. The inhibition in [7] was 3.47%; in [8], -3.95%; in test [9], 6.61%; in test [10], 3.86%.
`Cc1ccc2c(c1)/C(=N/Nc1ccc(S(N)(=O)=O)cc1)C(=O)N2`: the inhibition stood at 11.8% in test [1]; 3.81% in test [2]; 31.2% in [3]; 4.95% in test [4]; 39.2% in [5]; 1.24% in test [6]. Besides, the inhibition in test [7] worked out at 3.92%; in test [8] it was 1.2%; in [9] it was 33.2%; in test [10], 2.87%.
As for `NS(=O)(=O)c1cccc(-c2cc3ccncc3cc2OCc2ccccc2)c1`, the inhibition came to 5.54% in test [1]; 2.94% in [2]; 6.23% in test [3]; 1.81% in test [4]; 6.72% in [5]; 4.1% in test [6]. For the same molecule, the inhibition in test [7] is 10.2%; in test [8], -2.99%; in test [9], 11.2%; in [10] it was 3.18%.
In the case of `CN(C)C(=O)O[C@H]1CN[C@H](C#Cc2cc3ncnc(Nc4ccc(OCc5cccc(F)c5)c(Cl)c4)c3s2)C1`, the inhibition worked out at 0.1% in test [1]; 1.92% in test [2]; 2.03% in test [3]; 1.38% in test [4]; 2.78% in test [5]; 2.86% in [6]. In addition, the inhibition in test [7] is 4.84%; in [8], -7.95%; in [9], 6.07%; in test [10], 1.25%.
On to `NC(=O)c1sc(-n2cnc3ccccc32)cc1OCc1ccccc1Br`, for which the inhibition stood at 5.34% in [1]; 3.05% in [2]; 4.07% in test [3]; 1.79% in test [4]; 3.41% in test [5]; 3.34% in test [6]. Also, the inhibition in test [7] is 5.57%; in [8] it was -1.33%; in test [9], 13%; in [10], 3.86%.
Consider `N#Cc1c(NC(=O)c2ccccc2F)sc2c1CCCC2`, for which the inhibition in test [1] was -2.78%; in test [2] it was -1.85%; in test [3], -1.97%; in test [4] it was 0.83%; in test [5] it was -1.95%; in [6], -0.16%. In addition, the inhibition in test [7] was 1.71%; in [8] it was 2.79%; in [9], 1.13%; in test [10] it was -0.7%.
As to `CCS(=O)(=O)c1ccc(OC)c(Nc2ncc(-c3cccc(OC)c3)o2)c1`, the inhibition in test [1] came out at 30.9%; in test [2], 7.72%; in [3], 43.5%; in test [4] it was 11.7%; in test [5], 49.3%; in [6], 14.5%. Further, the inhibition in test [7] is 53.4%; in test [8] it was -5.06%; in [9] it was 7.02%; in [10], 4.52%.
Regarding `Cc1cc(O)cc(C)c1/C=C/c1cncc(C(=O)N(C)C)c1`, the inhibition in test [1] is 2.43%; in test [2] it was 1.59%; in test [3], 0.08%; in [4], 2.73%; in test [5], 1.59%; in test [6] it was 2.92%. For the same molecule, the inhibition is 3.74% in [7], -1.5% in [8], 4.52% in [9] and 2.58% in test [10].
